Screens (PubChem)
Compounds with a hit are over-represented: about 8.1% of the library has one in this group of screens.
KB-3-1 tox: qHTS assay for MDR1-selective chemotherapeutics: Primary screen using the parental adenocarcinoma cell KB-3-1 | KB-3-1 viability, CellTiter-Glo ATP luminescence, 72 h | Potency, µM (titrated, usually from 46.1 µM), hits mostly cytotoxic | hit rate 1.4% among 400,000 | AID 1347075, 2019; also: % is scaled to controls: 0 for no effect and ±100 for the full control effect; nearly all actives have a fitted effect of over 60% in size
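72 h, 37 °C compound treatment of KB-3-1 parental cells; CellTiter-Glo added, 10 min, luminescence read. Data corrected against DMSO-only plates and normalized before curve fitting.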
KB-V1 MDR tox: qHTS assay for MDR1-selective chemotherapeutics: Primary screen using the drug-selected MDR subline cells KB-V1; AID 1347076, 2019; hit rate 3.4% among 400,000; Potency, µM (top dose mostly 46.1 µM), actives largely listed as cytotoxic; KB-V1 MDR cells viability, CellTiter-Glo, 72 h; also: % is scaled to controls: 0 for no effect and ±100 for the full control effect; nearly all actives have a fitted effect of over 60% in size
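Following 72 h at 37 degrees C with compound, KB-V1 cell viability was read by CellTiter-Glo luminescence, medium being phenol-red-free DMEM plus 10% FBS; concentration-response parameters came from normalized, curve-fitted qHTS data.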
MCF10A rerep: A quantitative high throughput screen for small molecules that induce DNA re-replication in MCF 10a normal breast cells | MCF 10A DNA re-replication, Hoechst nuclear intensity, 48 h | Potency, µM (titrated, usually from 46.1 µM), without a hit: at the highest dose activity, positive = re-replication, most hits filed as activators | hit rate 2.9% among 350,000; also: % of control where 0% means no effect; nearly all actives have a fitted effect of over 50% in size
ELG1 DNA repair: qHTS screen for small molecules that inhibit ELG1-dependent DNA repair in human embryonic kidney (HEK293T) cells expressing luciferase-tagged ELG1; HEK293T ELG1-luciferase reporter, luminescence, 16 h; DNA damage induced by 5-fluorouridine; hit rate 2.3% among 330,000; Potency, µM (titrated, usually from 46.1 µM), inactives show top-dose activity change, negative = inhibition, actives largely listed as inhibitors; also: % is scaled to controls: 0 for no effect and ±100 for the full control effect; nearly all actives have a fitted effect of over 55% in size
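Reporter activity after DNA damage by 5-fluorouridine is monitored. Compound-treated cells incubate 16 hr at 37 °C, then ONE-Glo is added for 30 min before luminescence reading.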
SW480 rereplic: A quantitative high throughput screen for small molecules that induce DNA re-replication in SW480 colon adenocarcinoma cells | SW480 DNA re-replication, Hoechst DNA content imaging, 48 h | Potency, µM (top dose mostly 46.1 µM), inactives show at the highest dose re-replication activation, most hits filed as activators | hit rate 1.8% among 340,000 | AID 624297, 2012; also: % of control where 0% means no effect; nearly all actives have a fitted effect of over 55% in size
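Image-based read-out: total Hoechst fluorescence of nuclei (405 nm excitation, 500-530 nm emission), with hits raising the fraction of high-intensity nuclei. SW480 colon cells incubated 48 hr with compounds at 37 C.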
* = called active by the depositor. Calls follow the shape of the dose curve; as a rule, active = well fitted curve in the direction sought with a large enough effect; inconclusive = small, poorly fitted or top-dose-only effect, or another doubt; inactive = no such curve, though single readings can be large; an effect the other way counts as inactive or inconclusive. Potency is read from the fitted curve at half-maximal effect.

COC(=O)c1ccccc1-c1c2ccc(=N)cc-2oc2cc(N)ccc12 was read as KB-3-1 tox 1.3µM*, KB-V1 MDR tox inactive, MCF10A rerep -26%, ELG1 DNA repair 10% and SW480 rereplic 11%.
`C=CCC(CC=C)(NC(=O)c1ccccc1)c1ccccc1` gave KB-3-1 tox inactive, KB-V1 MDR tox inactive, MCF10A rerep -15%, ELG1 DNA repair 20% and SW480 rereplic -4%.
Screening CCCCNC(=O)c1cccc2c(=O)c(C)c(-c3ccccc3)oc12 returned KB-3-1 tox inactive, KB-V1 MDR tox inconclusive, MCF10A rerep 11%, ELG1 DNA repair inconclusive and SW480 rereplic -3%.
Screening Cc1ccc(NC(=O)c2ccccc2OCc2ccc([N+](=O)[O-])cc2)nc1 returned KB-3-1 tox inactive, KB-V1 MDR tox inactive, MCF10A rerep -3%, ELG1 DNA repair inconclusive and SW480 rereplic -8%.
CCc1cc(=O)n2c([nH]c3ccccc32)c1C#N was read as KB-3-1 tox inactive, KB-V1 MDR tox inactive, MCF10A rerep inconclusive, ELG1 DNA repair 16% and SW480 rereplic -2%.
For COc1ccc(NS(=O)(=O)c2ccc3c(c2)n(C)c(=O)n3C)cc1 the results were KB-3-1 tox inactive, KB-V1 MDR tox inactive, MCF10A rerep 5.8µM*, ELG1 DNA repair inconclusive and SW480 rereplic 3%.
`Cc1ccc(NC2=NC3(CCCCC3)N=C(N)N2)c(C)c1` gave KB-3-1 tox 7.3µM*, KB-V1 MDR tox inactive, MCF10A rerep 15%, ELG1 DNA repair -3% and SW480 rereplic 5%.
Screening CCn1c(SCC(=O)N2CCN(c3ccc(F)cc3)CC2)nnc1-c1ccncc1 returned KB-3-1 tox inactive, KB-V1 MDR tox 18µM*, MCF10A rerep -3%, ELG1 DNA repair inconclusive and SW480 rereplic -10%.
O=C(Nc1ccccc1N1CCCC1)c1ccc([N+](=O)[O-])o1 was read as KB-3-1 tox 23µM*, KB-V1 MDR tox inconclusive, MCF10A rerep 23µM*, ELG1 DNA repair inconclusive and SW480 rereplic 5.2µM*.
Screening CC1=C(C(=O)Nc2ccccc2)C(c2ccc(C)o2)n2c(s/c(=C/c3ccccc3)c2=O)=N1 (centres undefined) returned KB-3-1 tox inactive, KB-V1 MDR tox inactive, MCF10A rerep 15µM*, ELG1 DNA repair 21µM* and SW480 rereplic -3%.
For CCOC(=O)N1CCC(N(C(=O)Nc2cccc(OC)c2)C(C)CC)CC1 (centres undefined) the results were KB-3-1 tox inactive, KB-V1 MDR tox 18µM*, MCF10A rerep -10%, ELG1 DNA repair -8% and SW480 rereplic -4%.
O=c1cc(-c2ccccc2)[nH]n1-c1ccc([N+](=O)[O-])cc1 was read as KB-3-1 tox inconclusive, KB-V1 MDR tox inconclusive, MCF10A rerep 15µM*, ELG1 DNA repair inconclusive and SW480 rereplic 23%.
`O=C1c2cccc(OCC(=O)N3CCCc4ccccc43)c2CCN1Cc1cccnc1` gave KB-3-1 tox inconclusive, KB-V1 MDR tox 3.7µM*, MCF10A rerep 1%, ELG1 DNA repair 7.3µM* and SW480 rereplic 1%.
For Cc1ccc(C(=O)CSc2nc3cc(S(=O)(=O)N4CCOCC4)ccc3o2)cc1 the results were KB-3-1 tox inactive, KB-V1 MDR tox inactive, MCF10A rerep 6%, ELG1 DNA repair -17% and SW480 rereplic -3%.
For Cn1ccc(C(=O)N/N=C/c2c[nH]c3ccccc23)n1 the results were KB-3-1 tox 18µM*, KB-V1 MDR tox inactive, MCF10A rerep 3%, ELG1 DNA repair inconclusive and SW480 rereplic -6%.
Screening COC(=O)c1c(NC(=O)COC(=O)[C@@H](NS(=O)(=O)c2cccc(Cl)c2)C(C)C)sc2c1CCC2 returned KB-3-1 tox inactive, KB-V1 MDR tox inactive, MCF10A rerep 11%, ELG1 DNA repair inconclusive and SW480 rereplic -6%.
Screening CC1C(=O)CC(c2ccccc2)N(C)C1c1ccccc1 (centres undefined) returned KB-3-1 tox inactive, KB-V1 MDR tox inactive, MCF10A rerep 26µM*, ELG1 DNA repair -2% and SW480 rereplic 0%.
